The results in this text go back to PubChem BioAssay (NCI).

About 83,000 compounds went through this panel and 20% of them were active in at least one assay; those are over-represented in the sample as a whole.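 Single-dose data. Exposure time 48 hours. Values below 10 considered active.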 Unmarked numbers belong to inactive results. Calls of active or inactive are those of the source.

This test deals with HL-60(TB) leukemia. Put plainly: NCI-60 one-dose screen, 48 h (100 = growth as untreated, 0 = no growth, -100 = all killed). The settings on record: 10 µM unless noted.
As for `O=C(C(=O)N1CCCC1)c1cn(CCCn2cc(C(=O)C(=O)N3CCCC3)c3cc(Br)ccc32)c2ccc(Br)cc12`, the growth was 86.5%.
Consider `CC1(C)C(=NO)C(C)(C)C1=NO`, for which the growth is 113%.
In the case of `Nc1cc(C(=O)NC[C@H]2CN(c3ccc(N4CCC(C(=O)O)CC4)cc3)C(=O)O2)ccc1Cl`, the growth was 97.9%.
As for `c1ccc(-c2nc3nonc3nc2-c2ccccc2)cc1`, the growth was 85.3%.
In the case of `COC(=O)CC(=O)C(=O)OC` it was 100%.
In the case of `O=C1C2=C(CCN(Cc3ccccc3)C2)N2CCN=C2N1Cc1ccc(C(F)(F)F)cc1` it was 20.4%; in that of `Cc1ccc2c3c(cccc13)-c1ccccc1C2=O`, 99%.
In the case of `O=C(Nc1ccc(F)cc1)c1cc2ccccc2cc1O` it was 71.2%; in that of `CCOc1ccc2c(c1)/C(=C\C=C\C1CC(C)C3CC(OCC)CCC3N1CC)CC(C)N2CC` (stereo not given), -35.7% (active); in that of `COc1ccccc1-n1c(-c2ccc(O)cc2C)cn2c3c(=O)[nH]c(=O)n(C)c3nc12`, 79.9%.
As for `CCN1C(=S)N(CC)C2C1NC(=S)N2/N=C/C=C/c1ccccc1OC` (stereo not given), the growth was -46.4% (active).
For the compound `CSc1nc2c(c(=O)n1C)C(c1ccccc1)C1=C(N2)/C(=C/c2ccccc2)CCC1` (stereo not given), the growth is 12.8%.
In the case of `CCCCCC(=C/c1ccccc1)/C=N/N=C(N)N` it was -30.2% (active); in that of `O=C(CCOCCNC(=O)COc1ccc2c(c1)OCC(c1ccc(F)cc1)C2=O)NCCCC(O)(P(=O)(O)O)P(=O)(O)O` (stereo not given), 104%; in that of `O=C(c1ccccc1)N(C(=O)c1ccccc1)N1CCCC1`, 120%.
In the case of `COc1cc2c(cc1O)CC[C@@H]1[C@@H]2CC[C@]2(C)[C@@H](OCCCN(C)C)CC[C@@H]12` it was -48.5% (active).
In the case of `CC(C)(C)c1ccc(/C=C/C(=O)Nc2ccc(O)cc2)cc1` it was -12.6% (active); in that of `CN1C(=O)N(C)C2C1NN=c1s/c(=C\c3ccc([N+](=O)[O-])cc3)c(=O)n12` (stereo not given), 7.14% (active).
Take `NC(N)=NC(N)=Nc1ccccc1-c1ccccc1`: the growth was 108%.
In the case of `O=C1OCC2=C1C(c1cccc(Cl)c1)c1cc3c(cc1N2CCO)OCO3` (stereo not given) it was -19.3% (active).
For `Nc1cc(C(=O)O)cc(-n2c(O)c(C=C3N=c4ccccc4=N3)sc2=S)c1`, the growth is 101%.
On to `Cc1cc(=O)oc2cc(Oc3nc(-c4ccc(Cl)cc4)cn4c(-c5ccc(Cl)cc5)cnc34)ccc12`, for which the growth was 86.8%.
In the case of `N#CCCCCCn1c2ccccc2c2c3c(c4c5ccccc5n(CCCCCC#N)c4c21)C(=O)N(O)C3=O` it was 64.3%; in that of `CC(C)[O-].CC(C)[O-].CN(CCN(C)Cc1cc(F)cc(F)c1[O-])Cc1cc(F)cc(F)c1[O-].[Ti+4]`, 5.88% (active); in that of `Cc1nn(-c2ccccc2)c2nc3c(nc12)C1=NCCN1C(c1ccc(Cl)cc1)N3` (stereo not given), 70.7%.
In the case of `CS(=O)c1cccc(-c2ccc3nc(N)n(-c4ccc(C(F)(F)F)cc4)c(=O)c3c2)c1` (stereo not given) it was 100%; in that of `C#CCO[C@H]1CC[C@H](OCC#C)[C@@H]2[C@H]1[C@H]1C[C@@H]3[C@@]4(C)CCC[C@@](C)(C(=O)OC)[C@@H]4CC[C@@]23C=C1C(C)C`, 78.1%; in that of `Nc1c(Cl)cc2c(c1Br)C(=O)c1ccccc1C2=O`, 70.7%.
In the case of `CC(=O)OC(C(=O)c1ccccc1)c1ccccc1` (stereo not given) it was 114%; in that of `CCOC(=O)/C(C#N)=C(/C)C1CC1`, 110%.
Turning to `Cc1cc(N(CCNc2ccnc3cc(Cl)ccc23)Cc2cccs2)nc(Cl)n1`, the growth was -72.4% (active).
Regarding `C#CCOc1cccc(Nc2ncnc3ccc(NC(=O)C=C)cc23)c1`, the growth was 29.3%.
As for `CSc1nc(CC(C)C)c(C#N)c(=O)n1C`, the growth is 78.7%.
In the case of `COc1ccc(/C=C(/C(=O)N2CCN(Cc3ccccc3)CC2)c2cc(OC)c(OC)c(OC)c2)cc1O` it was 22.9%; in that of `C=C1C(=O)O[C@H]2[C@H]1CC/C(COC(=O)n1ccnc1)=C\CC[C@@]1(C)O[C@@H]21`, 64.3%.
As to `COc1cc2nc(NC3CCCC3)nc(NC3CCN(C(C)C)CC3)c2cc1OC`, the growth is 88.7%.
In the case of `Cc1ccc(NC(=S)/N=c2/n(-c3ccccc3)nc3n2CCN3C2=NCCN2)cc1` it was 156%; in that of `Cc1cc2nc(CS)[nH]c2cc1C`, 80.1%; in that of `CCNCc1ccccc1`, 101%.
For `COc1ccc(O)c(N=Nc2nccs2)c1`, the growth is -22.5% (active).
